Assay results published in PubChem BioAssay (NCI).
“And” between values parts separate entries of the source, which are not always exact repeats. Equal entries are not always repeated. About 83,000 compounds went through this panel and 20% of them were active in at least one assay; those are over-represented in the sample as a whole.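 The test compound was applied at a single concentration to cells in 96-well plates for 48 hours, and percent growth was recorded.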 The source made the active and inactive calls. Rule for the calls: active = growth percent below 10; inactive = the rest.

What was measured:
Experiment in all cases: NCI-60 one-dose screen, 48 h (100 = growth as untreated, 0 = no growth, -100 = all killed)
Settings in all cases: 10 µM unless noted
SR leukemia = system: SR leukemia
RPMI-8226 leukemia = system: RPMI-8226 leukemia
OVCAR-8 ovarian = system: OVCAR-8 ovarian
OVCAR-5 ovarian = system: OVCAR-5 ovarian
OVCAR-4 ovarian = system: OVCAR-4 ovarian
SK-OV-3 ovarian = system: SK-OV-3 ovarian
IGROV1 ovarian = system: IGROV1 ovarian
OVCAR-3 ovarian = system: OVCAR-3 ovarian
HS 578T breast = system: HS 578T breast
NCI/ADR-RES ovarian = system: NCI/ADR-RES ovarian

Row | Structure (SMILES) | growth (SR leukemia) | growth (RPMI-8226 leukemia) | growth (OVCAR-8 ovarian) | growth (OVCAR-5 ovarian) | growth (OVCAR-4 ovarian) | growth (SK-OV-3 ovarian) | growth (IGROV1 ovarian) | growth (OVCAR-3 ovarian) | growth (HS 578T breast) | growth (NCI/ADR-RES ovarian)
1 | O=c1c(-c2nc(-c3ccccc3)c(-c3ccccc3)[nH]2)coc2ccc(F)cc12 | 63.5% (inactive) | 32.1% (inactive) | 82.6% (inactive) | 96.1% (inactive) | 47.3% (inactive) | 68.2% (inactive) | 62.8% (inactive) | 33.3% (inactive) | 71.6% (inactive) | 51.4% (inactive)
2 | O=C(N/N=C/c1c[nH]c2ccccc12)Nc1ccccc1Cl | 5.61% (active) | 7.68% (active) | -7.94% (active) | 23.1% (inactive) | 53.9% (inactive) | 15.4% (inactive) | 19.9% (inactive) | -28.4% (active) | 8.49% (active) | -9.92% (active)
3 | O=C1c2cccc3c(N4CCN(Cc5ccccc5)CC4)ccc(c23)C(=O)N1c1cccc(-c2nn(-c3ccccc3)cc2-c2nc3ccccc3s2)c1 | 87.3% (inactive) | 103% (inactive) | 115% (inactive) | 107% (inactive) | 105% (inactive) | 102% (inactive) | 89.5% (inactive) | 102% (inactive) | 106% (inactive) | 104% (inactive)
4 | Cn1cc(-c2cc(N)n3nc(-c4c[nH]c5ccc(F)cc45)cc3n2)c2cc(Br)cnc21 | -23.5% (active) | 19.2% (inactive) | 42.8% (inactive) | 74.2% (inactive) | 71.6% (inactive) | 104% (inactive) | 70.7% (inactive) | 109% (inactive) | 86.4% (inactive) | 56% (inactive)
5 | CCN1C(=O)N(CC)C2NNC(Sc3c(C(=O)O)c4ccccc4n(CCC(C)C)c3=O)=NC21 (stereo not given) | 6.32% (active) | 10.3% (inactive) | 5.92% (active) | 21.4% (inactive) | 46.5% (inactive) | 35.8% (inactive) | 17.3% (inactive) | -25.4% (active) | -14.6% (active) | -35.4% (active)
6 | O=C(CCl)Nc1ccc(C(=O)/C=C/c2cc3ccccc3nc2Cl)cc1 | -69.5% (active) and 25.5% (inactive) | -36.6% (active) and 40.5% (inactive) | 14.6% (inactive) and 48.6% (inactive) | -61.1% (active) and 55.9% (inactive) | -59.6% (active) and 54.7% (inactive) | 70.5% (inactive) and 66.7% (inactive) | -84.1% (active) and 39.2% (inactive) | -59.5% (active) and 42.4% (inactive) | 42.1% (inactive) and 53.7% (inactive) | -26.4% (active) and 4.54% (active)
7 | Cn1cc(-c2cc3nc(-c4cn(C)c5ncccc45)cc(N)n3n2)c2cc(F)ccc21 | -31.3% (active) | 38.1% (inactive) | 11.5% (inactive) | 47.9% (inactive) | 20.2% (inactive) | 24.4% (inactive) | 31.9% (inactive) | 43.9% (inactive) | 47.2% (inactive) | 28.3% (inactive)
8 | Cc1ccc(-c2cc(C(=O)N=Nc3c(O)[nH]c4ccc(F)cc34)c3ccccc3n2)cc1 | 56.8% (inactive) | 103% (inactive) | 16.8% (inactive) | 70% (inactive) | 1.07% (active) | 94.3% (inactive) | 52.9% (inactive) | 95.3% (inactive) | 32.1% (inactive) | 3.61% (active)
9 | COc1ccc(C2=Nc3c(N)nc(N)nc3NC(c3ccc(Oc4nc(Nc5ccc(F)cc5)nc(N(C)C)n4)c(OC)c3)C2)cc1 (stereo not given) | -29.4% (active) | 36.2% (inactive) | 81.7% (inactive) | 108% (inactive) | 48.4% (inactive) | 93.2% (inactive) | 63.5% (inactive) | 82.5% (inactive) | 37.6% (inactive) | 62.7% (inactive)
10 | COc1ccccc1NC(=O)N/N=C/c1c[nH]c2ccccc12 | 14.6% (inactive) | 13.5% (inactive) | 19.3% (inactive) | 34.4% (inactive) | 61.2% (inactive) | 26.2% (inactive) | 38.7% (inactive) | -32.1% (active) | 23.8% (inactive) | -9.65% (active)
11 | CCCCCCCCc1ccc(C(=O)Nc2ccc(C)c(OP(=O)(O)O)c2)cc1 | 81.9% (inactive) | 50.6% (inactive) | 100% (inactive) | 120% (inactive) | 88.9% (inactive) | 115% (inactive) | 110% (inactive) | 96.2% (inactive) | 91.6% (inactive) | 97.5% (inactive)
12 | O=C(CSc1nc2sc3c(c2c(=O)n1-c1ccc(Cl)cc1)CCCC3)NNC(=O)c1ccc(Br)cc1 | 34.4% (inactive) | 81.3% (inactive) | 34.3% (inactive) | 58.8% (inactive) | 64% (inactive) | 80.8% (inactive) | 60.3% (inactive) | 112% (inactive) | 56.7% (inactive) | 66% (inactive)
13 | COc1cc(C2C(C(=O)OCc3ccccc3)=C(C)Nc3nc4ccccc4n32)cc(OC)c1OC (stereo not given) | 11.3% (inactive) | 48.8% (inactive) | 13.5% (inactive) | 45.5% (inactive) | 1.46% (active) | 25.6% (inactive) | 44.1% (inactive) | 12.1% (inactive) | 14% (inactive) | 6.58% (active)
14 | COc1ccc(-c2nc3ccccc3n2CC(=O)N=Nc2c(O)[nH]c3ccc(OC)cc23)cc1 | 0.469% (active) | 52% (inactive) | 6.22% (active) | 86.8% (inactive) | 50.8% (inactive) | 104% (inactive) | 45.7% (inactive) | 35.5% (inactive) | 30.3% (inactive) | 48% (inactive)
15 | COc1cc(C=O)ccc1OC(=O)c1cc(-c2ccc(C)cc2)n(-c2ccc(S(C)(=O)=O)cc2)n1 | 121% (inactive) | 94.7% (inactive) | 105% (inactive) | 109% (inactive) | 105% (inactive) | 107% (inactive) | 111% (inactive) | 119% (inactive) | 116% (inactive) | 107% (inactive)
16 | O=C(CSc1nnc(-c2ccc(-c3nc4ccc(Cl)cc4[nH]3)cc2)o1)Nc1ccc(Br)cc1 | 17.1% (inactive) | 8.9% (active) | -31.8% (active) | 47.5% (inactive) | 16% (inactive) | 73% (inactive) | 53.4% (inactive) | 9.66% (active) | -0.329% (active) | 15% (inactive)
17 | O=C(COc1ccc(/C=C2/C(=O)Nc3ccc(Cl)cc32)cc1)Nc1ccc(Br)cc1 | -35.7% (active) | 14% (inactive) | -44.4% (active) | 3.15% (active) | -54% (active) | -57.8% (active) | -22.2% (active) | -64.8% (active) | -14.2% (active) | -34% (active)
18 | CC1=NN(C2=NC(=O)C(CC(=O)Nc3ccccc3C(F)(F)F)S2)C(c2ccc(N(C)C)cc2)C1 (stereo not given) | 16.5% (inactive) | 25.3% (inactive) | 52.6% (inactive) | 86% (inactive) | 47.5% (inactive) | 80.6% (inactive) | 59.2% (inactive) | 44.9% (inactive) | 43.8% (inactive) | 62.7% (inactive)
19 | COc1c(B(O)O)cccc1-c1nc2ccc3cn[nH]c3c2c2c1CCCC2 | 71.8% (inactive) | 45.8% (inactive) | 48.4% (inactive) | 76.1% (inactive) | 77.3% (inactive) | 25.3% (inactive) | 57.9% (inactive) | 57% (inactive) | -17.9% (active) | 65.2% (inactive)
20 | Cc1ccc(Cl)cc1NC(=O)Nc1nc2ccc([N+](=O)[O-])cc2s1 | 1.31% (active) | -18.7% (active) | 1.61% (active) | 2.15% (active) | 7.05% (active) | -28.6% (active) | 8.2% (active) | 2.64% (active) | -13.9% (active) | -17.1% (active)
21 | COc1cc(NC(=O)CSc2nnc(-c3ccc(-c4nc5ccc(Cl)cc5[nH]4)cc3)o2)cc(OC)c1OC | 35.7% (inactive) | 25% (inactive) | 62.6% (inactive) | 71.4% (inactive) | 64.8% (inactive) | 109% (inactive) | 52.7% (inactive) | 21.7% (inactive) | 53.3% (inactive) | 63.6% (inactive)
22 | Cc1nc(N)ncc1-c1ccc2ncnc(N3CCc4cc(F)c(Cl)cc43)c2c1 | 45.1% (inactive) | 59.5% (inactive) | 65.4% (inactive) | 49.7% (inactive) | 59.6% (inactive) | 56.5% (inactive) | -10.1% (active) | 52% (inactive) | 20.1% (inactive) | 62.7% (inactive)
23 | COc1ccc(C(=O)c2cc(C(C)=O)c3c(C)cc(C)cn23)cc1 | 31.8% (inactive) | 67.7% (inactive) | 18.4% (inactive) | 80.5% (inactive) | 49.8% (inactive) | 29.1% (inactive) | 80.8% (inactive) | 43.9% (inactive) | 43.4% (inactive) | 35% (inactive)
